Over roughly 25,000 sequences, “ln(normalized median fluorescence intensity)” has its median near 9.7; the highest 2% begin near 11. Many of the other results were omitted from the sample, so the highest values are more common in it than they were.
What follows are sequences tested on PfAP2-HC AP2 domain (GST-tagged) (assay: gcPBM binding intensity (ln(normalized median fluorescence intensity)); higher = stronger DNA binding).
Procedure, shortened: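 Probes on an Agilent 4 × 180k array were primer-extended, double-stranded and 36 bp long, taken from intergenic genomic regions, with negative controls added. GST-tagged P. falciparum DNA-binding domains from E. coli, about 25 μg on average, were applied to the array for 1 h in 1× PBS containing 1% milk, 0.2 mg/ml BSA, 0.5% salmon testes DNA and 0.03% Triton X-100. Binding intensity, obtained after Alexa488 anti-GST antibody detection and a 488 nm scan, is the highest Masliner-normalised natural-log median intensity across replicate spots of either probe orientation.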

Sequence	gcPBM binding intensity (ln)
ATTAAATAAAATCATGCACACAATATATATTTTAAG [CACACA_site2495]	9.71
TGGTAATACCCATACACACACACATACACATATATA [CACACA_site8877]	10.3
GTAATGAAACATTGCACACATATAATAATATAATAT [CACACA_site1422]	9.84
TTTAAATACAGACATACACACATACACCCACATATA [CACACA_site8078]	10.2
ACCATATAAATAAACACACACACACGGATATAAATA [CACACA_site7157]	10.6
GAAAAACAAATATATTAACACACAAACATATAAACA [CACACA_site9315]	10.2
TATATATAGAAACACACACACACACCCAAGCGTAGC [CACACA_site63]	10.6
TTTCTTTTTCGATATACACACTGTATGTGTCTAAAA [CACACA_site6054]	9.95
AAAAAAATAAAGGATATACACACTAATTATATATAT [CACACA_site2812]	9.81
TAATATATTTATAAGTGTACACATTATATAAATCCC [XGTACX_site8875]	9.64
AATACTAAAACCCATACACACACATATATATAGTAC [CACACA_site9041]	11
AAGTAAAAAAATAGCACACACACAAAAACACAGACA [CACACA_site4839]	10.7
AATATATATATAAATAATATACCTATATATTTTTTG [XGTACX_negctrl_site407]	9.61
AAGGATATAACATACACACACACACCGATATATATA [CACACA_site6136]	10.6
ATATATATATAATGAAGTACGAAAAAATAAGAAATG [XGTACX_site4001]	9.9
TATACTCAGAAACACACACACACACCCAAAAAAAAA [CACACA_site4434]	11.1
TCTTACAAAAAACAAACAGAGAAAAATATAAGGAAA [XGTACX_negctrl_site520]	9.61
ATTTTTTTGTTATTGTTGAAAAGATGGTTCTTTTTT [CACACA_negctrl_site1346]	9.52
TTATCATTTTAATGGTGTACTCAATAAAAACTTTAA [XGTACX_site4595]	9.13

Sequence	gcPBM binding intensity (ln)
ATAATATAACAATACGCACACGTATACAAAAAAAAA [CACACA_site5703]	9.99
ACATACGAAAATTGGAAGGATAGATAAAAAGAAAAT [CACACA_negctrl_site51]	9.66
TATACATACATACATACACACACACCGATATATATA [CACACA_site7896]	10.2
ATTATACACCCGCGCACACACAACAAAAAAAAAAAA [CACACA_site5871]	11.1
ACAAGAATACACCACGCACACACACTAGAGAAAAAA [CACACA_site9276]	11.6
TATTCCCCCCAACACACACACACACCGACATACCAC [CACACA_site8723]	11.5
AAGGTAAACAGACACACACACATACAAAAAAAAAAA [CACACA_site3768]	10.8
AAAAAAAAAAAAGAAACACACACATATATATATATA [CACACA_site8525]	10.7
CATACATACAAACACACACACATATAAATACATACA [CACACA_site4625]	11.2
ATGTACCTATTTCATACACACACACCCACAAACAAA [CACACA_site8232]	10.4
TTAACAAATAAACACACACACACACCCAAAAAAAAA [CACACA_site8068]	11.1
AAAATTAAAACCTACACACACATTTAAAAAAAAAAA [CACACA_site3068]	10.1
CAAAAAAACAAACACACACACACACCGATATATATA [CACACA_site9218]	10.5
ATGTTTTATATTTTTTTTTTGTTTGCTTGTTTCCTC [CACACA_negctrl_site870]	9.57
AAAAAGGAGAAACACACACACACACCCATATATATA [CACACA_site905]	10.7
AAATTGAGACAACAGGTGCATATAAATATACAGTGT [GTGCAC_site9634]	9.79
TATATATAGAAACACACACACACATATATATATATT [CACACA_site2539]	11.3
ACCATACATACATACACACACACACCCATATATATA [CACACA_site2917]	10.6
AATGGCAAAATAGGCACACACACATATACAGATATA [CACACA_site4726]	10.6

Sequence	gcPBM binding intensity (ln)
TAATTAAAATTATTTATAAATTAGTATATTTCTATA [CACACA_negctrl_site663]	9.42
AGCACACGCAGACACACACACACACGCACACGCACA [CACACA_site6306]	11.6
GTATCAAAAGAATACACACACACATACAGATATATA [CACACA_site5975]	11.2
ATATATTTTTAGCACAGTACAATATAATTAAATATA [XGTACX_site6779]	9.62
TATCCTAATGCTACCACACACACAAAAACAAATAAT [CACACA_site2609]	10.7
ATATATAATATTTATTGTACTATTTTATTTTTATAA [XGTACX_site705]	9.62
AAAAGAAAAAGAAAAACACACATAAATATAAATATA [CACACA_site1879]	10.2
CATACATACAGACACACACACATATATATATATATA [CACACA_site2920]	10.7
CATACACATAGACACACACACATATATACCTATATA [CACACA_site6644]	10.8
TTAAAAAAAAGACACACACACATACACATATTTATA [CACACA_site7535]	11.2
ATTTATTTATGTATTTGTACGTATATATTTATGCAT [XGTACX_site5218]	9.83
AAATTGTCAAAACACGCACACACATATACATAATAA [CACACA_site1743]	10.9
TTTTTTATTATTATGTGTACGAATATGTGCATATAA [XGTACX_site1364]	9.65
AAGTTTTATATTTATTAAATTTTTTTTTTTCCTTTT [XGTACX_negctrl_site184]	9.2
CCCACAGACGGACACACACACACACCGACACATATA [CACACA_site4356]	11
ATTATGCACGGACACACACACACACCCCTAAAAAAT [CACACA_site5426]	11.4
ATAATAAGCAGACACACACACACAAAAAAAAAAAAA [CACACA_site6477]	11
AAAAAACAGACATACACACACACACCCATATATATA [CACACA_site3392]	10.8
GAAAATTTATATTGCACACATAGGGAATAAAAAAAA [CACACA_site2146]	9.99

From the supplement of paper PMC11417369
